Where “and” joins values, the source holds several entries; their conditions need not be identical. Identical values can stand only once. Calls of active or inactive are those of the source.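 Rule for the calls, unless noted: active = normalized viability below 100% at a tested concentration; inactive = the rest.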
Legend:
[1] = P. berghei load reduction in hepatocytes – cell-based, HepG2, luciferase luminescence, HepG2 viability, primary screen (AID 624349; in the data active = parasite load remaining mostly below about 12%, no sharp cut-off; inactive = mostly above about 10%;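 note: 100% = mean of DMSO negative control wells on the same plate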); settings: P. berghei liver stage in HepG2, luciferase luminescence, concentration not given here; parasite load remaining: stronger effect = lower value; viability: measured here: HepG2 viability without parasites
[2] = Wnt pathway potentiators raising nuclear beta-catenin – imaging, WNT3A-conditioned medium, mouse C2C12, NPC library, primary screen (AID 1117326; in the data active = nuclear beta-catenin stimulation mostly above about 4.2%, no sharp cut-off; inactive = mostly below about 10%); settings: stronger effect = higher value
[3] = stimulators of insulin release from INS-1E, primary screen, cell-based, 5 mM glucose, NPC library (AID 1117329;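 active = compound raises insulin release from rat beta cells at 5 mM glucose, no numeric limit stated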); settings: rat INS-1E insulin secretion, at 10 µM, stronger effect = higher value
[4] = growth inhibition of GSK3B-pretreated HCT116 cells – cell-based, CellTiter-Glo, 0.2 to 20 µM (AID 1117336;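 active = compounds lowering colon cancer cell viability after pretreatment blocking the GSK3B kinase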); settings: HCT116 viability after GSK3B inhibitor, at 20 µM, stronger effect = higher value
[5] = inhibition of endothelial tube formation, primary screen, imaging, VEGF stimulated, CD31 staining, tube area, NPC library (AID 1117340;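 active = compound that reduces growth-factor-driven endothelial tube area in a mixed cell culture, no cutoff stated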); settings: VEGF-stimulated ADSC/ECFC co-culture, at 10 µM, stronger effect = higher value
[6] = GLP1 release stimulators, primary, NCI-H716, NPC library (AID 1117341;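 active = compound raises GLP1 secretion from the human gut endocrine cells, with no numeric limit stated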); settings: NCI-H716 cells, at 10 µM, stronger effect = higher value
[7] = HCT116 colon cancer cell growth inhibition, primary screen, CellTiter-Glo luminescence, NPC library (AID 1117342;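 active = compounds that lower survival of HCT116 colon cancer cells in the luminescence readout, no numeric limit stated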); settings: at 20 µM (top of the series)
[8] = reduced SW480 viability measured with CellTiter-Glo, NPC library, primary (AID 1117343;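 active = compounds that lower viability of the colon cancer cells in the luminescence readout, with no numeric limit stated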); settings: CellTiter-Glo luminescence; at 20 µM (top of the series) unless noted
[9] = NPC library primary testing for decreased DLD-1 cell viability via CellTiter-Glo (AID 1117346;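 active = compounds that lower survival of DLD-1 colon cancer cells in the luminescence readout, no cutoff given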); settings: DLD-1 viability, CellTiter-Glo luminescence; at 20 µM (top of the series)
[10] = EMT-state selective cytotoxicity in co-culture – imaging, PC-3E GFP, TEM4-18 mCherry, primary screen (AID 1345086;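 active = compounds killing one labelled cell type while sparing the other, by normalised counts and ratio limits, not self-fluorescent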;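 for all read-outs here: cells exposed to compound for 72 h before imaging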;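 for red/green cell ratio (normalised): normalised mesenchymal count divided by normalised epithelial count so high means epithelial killing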); settings: PC-3E GFP / TEM4-18 mCherry co-culture, imaging cell counts, at 1 µM; for red/green cell ratio (normalised): actives lie on both sides, counts scaled to control wells, 1 = unselective
[11] = viability loss with induced miR-34 in A549 – imaging, A549 dox-inducible miR-34, nuclei and caspase counts, primary screen (AID 1347080;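 active = compounds whose cell count with miR-34 switched on is under 0.7 times the count with it off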); settings: A549 miR-34 inducible, Hoechst nuclei count, 48 h
[12] = MELAS cybrid and Rieske KO viability enhancers – cell-based, MELAS cybrids, Rieske KO mouse fibroblasts, CellTiter-Glo, primary screen (AID 1508586;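 active = mean z-score across replicates of 1.96 or higher in either the MELAS or the Rieske mutant cell line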;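 note: z relative to plate mean and SD of compound and empty wells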); settings: low glucose
[13] = drug combination growth inhibition, ovarian cancer – cell-based, oncology-focused library, rucaparib conditional, profiling panel (AID 1508598); settings: patient-derived ovarian cancer cells, CellTiter-Glo viability, 144 h, stronger effect = lower value
[14] = target: NAD(+) hydrolase SARM1 (Homo sapiens) (UniProt Q6SZW1); assay: blocking NAD cleavage by SARM1 SAM-TIR – cell lysate, NAD-Glo luminescence (AID 1508614;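 active = compound whose remaining NAD level is above about 45 nM, limit read from the data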;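 note: higher remaining NAD means stronger inhibition of SARM1 NADase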); settings: SAM-TIR HEK293T lysate NADase, at 1 µM, stronger effect = higher value
Sequence of NAD(+) hydrolase SARM1 (Homo sapiens) (Q6SZW1 whole entry, looked up): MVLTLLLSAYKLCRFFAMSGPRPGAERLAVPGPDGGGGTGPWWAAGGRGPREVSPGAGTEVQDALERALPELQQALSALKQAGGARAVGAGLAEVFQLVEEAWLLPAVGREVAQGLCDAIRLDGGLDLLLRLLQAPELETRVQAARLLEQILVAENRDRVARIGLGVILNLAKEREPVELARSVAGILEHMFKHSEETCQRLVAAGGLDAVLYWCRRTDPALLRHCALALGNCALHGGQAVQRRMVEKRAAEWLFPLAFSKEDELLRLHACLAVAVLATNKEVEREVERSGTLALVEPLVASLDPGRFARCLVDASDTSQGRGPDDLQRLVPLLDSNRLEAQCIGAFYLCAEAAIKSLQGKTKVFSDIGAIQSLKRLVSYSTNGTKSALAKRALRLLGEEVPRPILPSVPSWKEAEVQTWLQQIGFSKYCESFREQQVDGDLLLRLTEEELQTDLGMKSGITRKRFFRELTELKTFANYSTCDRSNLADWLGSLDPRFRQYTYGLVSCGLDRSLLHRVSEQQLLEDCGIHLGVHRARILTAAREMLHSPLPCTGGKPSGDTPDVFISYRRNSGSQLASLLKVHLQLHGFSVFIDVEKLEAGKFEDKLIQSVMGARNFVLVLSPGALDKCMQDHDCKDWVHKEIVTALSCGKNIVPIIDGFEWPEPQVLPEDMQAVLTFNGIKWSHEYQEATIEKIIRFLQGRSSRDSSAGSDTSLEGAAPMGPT

[15] = compounds altering viability of human ES cells (AID 493140; call rule not given here;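 note: cells exposed to compounds for four days before counting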); settings: human embryonic stem cell survival screen; stronger effect = higher value
[16] = measured here: epithelial PC-3E GFP cell survival
[17] = measured here: mesenchymal TEM4-18 mCherry cell survival
[18] = stronger effect = lower value, cell number ratio, induced over uninduced
[19] = measured here: relative caspase fold change +Dox/-Dox
[20] = measured here: total cells with miR-34 induction, stronger effect = lower value
[21] = measured here: total cells without miR-34 induction
[22] = MELAS cybrid survival, CellTiter-Glo 48 h, stronger effect = higher value
[23] = Rieske KO mouse fibroblast survival, CellTiter-Glo 72 h

COc1c(C)c2c(c(O)c1C/C=C(\C)CCC(=O)OCCN1CCOCC1)C(=O)OC2
active: viability decrease [4] 98.3% | tube area decrease [5] 79.8% | inhibition of viability [7] 83.9% | viability decrease (inhibition) [8] 71.8% | viability decrease (inhibition) [9] 53.3% | viability ([13]; at 0.000305 µM, OCI-P5x cells, with rucaparib 20 µM, 100% = cells with rucaparib alone) 90.9% | viability ([13]; at 0.00122 µM, OCI-P5x cells, with rucaparib 20 µM, 100% = cells with rucaparib alone) 95.2% | viability ([13]; at 0.0781 µM, OCI-P5x cells, without rucaparib) 87.7% | viability ([13]; at 0.313 µM, OCI-P5x cells, with rucaparib 20 µM, 100% = cells with rucaparib alone) 89.1% | viability ([13]; at 0.313 µM, OCI-P5x cells, without rucaparib) 63.2% | viability ([13]; at 1.25 µM, OCI-P5x cells, with rucaparib 20 µM, 100% = cells with rucaparib alone) 74.3% | viability ([13]; at 1.25 µM, OCI-P5x cells, without rucaparib) 42.1% | viability ([13]; at 5 µM, OCI-C5x cells, with rucaparib 10 µM, 100% = cells with rucaparib alone) 69% | viability ([13]; at 5 µM, OCI-C5x cells, without rucaparib) 52.7% | viability ([13]; at 5 µM, OCI-P5x cells, with rucaparib 20 µM, 100% = cells with rucaparib alone) 52.6% | viability ([13]; at 5 µM, OCI-P5x cells, without rucaparib) 30.9%
inactive: parasite load remaining [1] 10.4% | nuclear beta-catenin stimulation ([2]; at 10 µM) 19.6% | insulin secretion stimulation [3] 1.7% | GLP1 secretion stimulation [6] 0.3% | red/green cell ratio (normalised) [10] 0.71 | fold change [11, 18] 0.954 | z-score [12, 22] -0.954 | viability ([13]; at 0.000305 µM, OCI-C5x cells, with rucaparib 10 µM, 100% = cells with rucaparib alone) 104% | viability ([13]; at 0.000305 µM, OCI-C5x cells, without rucaparib) 112% | viability ([13]; at 0.000305 µM, OCI-P5x cells, without rucaparib) 100% | viability ([13]; at 0.00122 µM, OCI-C5x cells, with rucaparib 10 µM, 100% = cells with rucaparib alone) 119% | viability ([13]; at 0.00122 µM, OCI-C5x cells, without rucaparib) 108% | viability ([13]; at 0.00122 µM, OCI-P5x cells, without rucaparib) 104% | viability ([13]; at 0.00488 µM, OCI-C5x cells, with rucaparib 10 µM, 100% = cells with rucaparib alone) 122% | viability ([13]; at 0.00488 µM, OCI-C5x cells, without rucaparib) 110% | viability ([13]; at 0.00488 µM, OCI-P5x cells, with rucaparib 20 µM, 100% = cells with rucaparib alone) 101% | viability ([13]; at 0.00488 µM, OCI-P5x cells, without rucaparib) 108% | viability ([13]; at 0.0195 µM, OCI-C5x cells, with rucaparib 10 µM, 100% = cells with rucaparib alone) 115% | viability ([13]; at 0.0195 µM, OCI-C5x cells, without rucaparib) 113% | viability ([13]; at 0.0195 µM, OCI-P5x cells, with rucaparib 20 µM, 100% = cells with rucaparib alone) 108% | viability ([13]; at 0.0195 µM, OCI-P5x cells, without rucaparib) 109% | viability ([13]; at 0.0781 µM, OCI-C5x cells, with rucaparib 10 µM, 100% = cells with rucaparib alone) 146% | viability ([13]; at 0.0781 µM, OCI-C5x cells, without rucaparib) 149% | viability ([13]; at 0.0781 µM, OCI-P5x cells, with rucaparib 20 µM, 100% = cells with rucaparib alone) 107% | viability ([13]; at 0.313 µM, OCI-C5x cells, with rucaparib 10 µM, 100% = cells with rucaparib alone) 172% | viability ([13]; at 0.313 µM, OCI-C5x cells, without rucaparib) 147% | viability ([13]; at 1.25 µM, OCI-C5x cells, with rucaparib 10 µM, 100% = cells with rucaparib alone) 157% | viability ([13]; at 1.25 µM, OCI-C5x cells, without rucaparib) 110% | remaining NAD [14] 10 nM
1.15: fold change [11, 19]
140%: viability [1]
0.88: normalised cell number [10, 17]
3090: cell count [11, 20]
1.62: z-score [12, 23]
28.6%: nuclear beta-catenin stimulation ([2]; stimulation, at 2 µM)
3240: cell count [11, 21]
1.24: normalised cell number [10, 16]

CC(=O)c1ccc2c(c1)N(CCCN(C)C)c1ccccc1S2
3460 and 8350 and 10600: cell count [11, 20]
inactive: survival [15] 4.75 | parasite load remaining [1] 84% and 65.2% and 28% | nuclear beta-catenin stimulation ([2]; at 10 µM) 0.3% | insulin secretion stimulation [3] 17.4% | tube area decrease [5] 12.5% | GLP1 secretion stimulation [6] 11.1% | viability decrease (inhibition) [9] 24.9% | red/green cell ratio (normalised) [10] 0.9 | fold change [11, 18] 0.938 and 0.873 and 0.834 | z-score [12, 22] -0.172 | remaining NAD [14] 10 nM
active: viability decrease [4] 50.2% | inhibition of viability [7] 55.9% | viability decrease (inhibition) [8] 110%
0.931 and 1.11 and 5.05: fold change [11, 19]
3690 and 9570 and 12700: cell count [11, 21]
0.00604: z-score [12, 23]
1.4%: nuclear beta-catenin stimulation ([2]; stimulation, at 2 µM)
0.88: normalised cell number [10, 17]
0.98: normalised cell number [10, 16]
104% and 77.6% and 98.4%: viability [1]

CC(C)Cn1cnc2c(N)nc3ccccc3c21
1.48: normalised cell number [10, 17]
9200: cell count [11, 20]
1.11: normalised cell number [10, 16]
inactive: parasite load remaining [1] 11.9% | nuclear beta-catenin stimulation ([2]; at 10 µM) 1.6% | insulin secretion stimulation [3] 0% | viability decrease [4] -1.15% | tube area decrease [5] -3.6% | GLP1 secretion stimulation [6] 0.6% | inhibition of viability [7] -6.6% | viability decrease (inhibition) [8] 49.5% | viability decrease (inhibition) [9] 0.7% | red/green cell ratio (normalised) [10] 1.33 | fold change [11, 18] 0.846 | z-score [12, 22] 0.0496 and 0.611 | remaining NAD [14] 10 nM
0.971: fold change [11, 19]
10900: cell count [11, 21]
62.5%: viability [1]
0.2%: nuclear beta-catenin stimulation ([2]; stimulation, at 2 µM)
0.716 and 0.772: z-score [12, 23]

Source: PubChem BioAssay
